# Screens deposited in PubChem BioAssay by National Center for Advancing Translational Sciences (NCATS).
# Rows were chosen to be rich in hits. Some 7.1% of all compounds tested hit in one or more screens of this group.
# SW480 rerep: A quantitative high throughput screen for small molecules that induce DNA re-replication in SW480 colon adenocarcinoma cells | SW480 DNA re-replication, Hoechst DNA content imaging, 48 h | Potency, µM (titrated, usually from 46.1 µM), actives largely listed as activators | 340,000 compounds, 1.8% hits | AID 624297, 2012; note: nearly all actives have a fitted effect of over 55% in size
#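 Hoechst fluorescence of nuclei (405 nm excitation, 500-530 nm emission) measured by plate-scanning imager after 48 hr compound exposure at 37 C; re-replication scored as increased number of nuclei with elevated intensity.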
# MCF10A rerep: A quantitative high throughput screen for small molecules that induce DNA re-replication in MCF 10a normal breast cells; MCF 10A DNA re-replication, Hoechst nuclear intensity, 48 h; Potency, µM (titrated, usually from 46.1 µM), usual class: activators; 350,000 compounds, 2.9% hits; AID 624296, 2012; note: nearly all actives have a fitted effect of over 50% in size
# S2 tox: Viability Counterscreen for Primary qHTS for Inhibitors of ATXN expression | S2 cells (HEK-293 line with an ATXN2-luciferase reporter) viability, CellTiter-Fluor protease fluorescence, 24 h | AID 651635, 2014 | 400,000 compounds, 0.49% hits | Potency, µM (top dose mostly 56.7 µM), most hits filed as cytotoxic; note: nearly all actives have a fitted effect of over 40% in size
# ATXN2 expr inh: Primary qHTS for Inhibitors of ATXN expression | HEK-293 ATXN2-luciferase reporter, luminescence, 24 h | AID 1745845, 2022 | 360,000 compounds, 0.72% hits | Potency, µM (doses to about 57 µM), actives largely listed as inhibitors; note: nearly all actives have a fitted effect of over 55% in size
#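 qHTS (up to 57 uM final) was run with 24 h compound exposure of reporter cells at 37 °C. Each well was multiplexed: SteadyGlo luminescence measured ATXN2-luciferase expression after a fluorogenic Gly-Phe-AFC viability readout (25 uM final).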
# PINK1 modulator: A Quantitative High throughput Screen to Identify Chemical Modulators of PINK1 Expression | PINK1 immunofluorescence, high-content cytometry, 24 h | Potency, µM (series often up to 76.6 µM), hits mostly activators | 410,000 compounds, 0.2% hits; active = well fitted activation curve with a large enough effect; inconclusive = small, poorly fitted or top-dose-only effect; cell line not stated here; note: nearly all actives have a fitted effect of over 65% in size
#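 A stable cell line was treated with compounds at 5 concentrations for 24 hours, with CCCP as control. PINK1 levels and mitochondrial localization were measured by immunofluorescence with mitochondrial, cell and nuclear markers after fixation, read by laser-scanning cytometry.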
# IL-1B inflam inh: qHTS for Inhibitors of Inflammasome Signaling: IL-1-beta AlphaLISA Primary Screen. THP-1 LPS/ATP IL-1B secretion, AlphaLISA, 16 h; hits give low values. activity change, % at 57.5 µM. 360,000 compounds, 4.7% hits; in the data active = activity change below about -50%; inconclusive = mostly about -30% to -49%
#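 THP-1 cells pretreated 1 hr with compounds (up to 57.5 uM final), then stimulated with LPS (250 ng/mL final) plus ATP (1.25 mM final); secreted IL-1B measured by AlphaLISA after 16 hr, decreased signal indicating inhibition.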
# Numbers stand for hits; i = inactive; ? = inconclusive; nt = not tested or not shown; ! = not confirmed by another sample; [ ] = dose if it differs, or a comment. Unless noted, calls come from the whole dose curve; as a rule, active = well fitted curve in the direction sought with a large enough effect; inconclusive = small, poorly fitted or top-dose-only effect, or another doubt; inactive = no such curve, though single readings can be large; an effect the other way counts as inactive or inconclusive.
SMILES,SW480 rerep,MCF10A rerep,S2 tox,ATXN2 expr inh,PINK1 modulator,IL-1B inflam inh
C=CC(=O)Nc1cccc(Nc2nc(N[C@H]3CC[C@H](N(C)C)CC3)nc3c2ncn3C(C)C)c1,?,?,2µM,1µM,i,i
COC(=O)c1ccc(NC(=O)CC2C(=O)N(c3cccc(C)c3)C(=O)N2C2CCCC2)cc1 (configuration not stated),nt,nt,nt,nt,i,nt
COc1cc(C(=O)NC2CCN(C)CC2)ccc1Nc1ncc2c(n1)N(C1CCCC1)CCC(=O)N2C(C)C,i[9.22 µM],?,28µM,6.1µM!,i,i
CC(C)Oc1ccc(Nc2ncnc3ccccc23)cc1,i,?,i,nt,i,-153.6
C[C@@H]1CN([C@@H](C)CO)C(=O)c2cc(NC(=O)CCC(F)(F)F)ccc2O[C@H]1CN(C)Cc1ccc(Cl)c(Cl)c1,i,?,?,?,?,?
CCC1CN(CC(=O)NC(C)c2c(C)nn(C)c2C)Cc2cc(OC)ccc2O1 (configuration not stated),nt,nt,i,nt,i,nt
CC(C)Cn1cnc2c(SCc3ccccc3F)nc(N)nc21,i,?,?,i,i,i
NS(=O)(=O)c1ccc(Nc2nc(-c3ccc(F)cc3)cs2)cc1,i,?,i,?,i,-88
COc1ccc(N2C(=O)C(Cl)=C(Oc3cccc(OC)c3)C2=O)cc1,i,i,i,i[11.3 µM],i,-102
Cc1ccc2c(c1)c1c3n2CCN=C3CCC1,i,i,i,i,i,-96
Cc1cccc(C)c1NC(=O)CSc1ncc2c(n1)-c1ccc(Cl)cc1N(Cc1ccccc1)S2(=O)=O,nt,nt,nt,nt,i,nt
CC(C)CC(=O)NC(=S)NCCc1ccccc1,i[9.22 µM],i,i,i,i,i
Cc1ccccc1Cc1c(C)nc2nc(SCC(=O)NC(C)c3ccccc3)nn2c1C (configuration not stated),nt,nt,?,i,i,nt
COc1ccccc1[C@H]1C(c2ccc(F)cc2)=NN(c2ccccc2)[C@@H]1CO,3.66µM,?,nt,i,i,i
COc1cc(-c2cc3nc(NCCOc4ccccc4)ccn3n2)cc(OC)c1OC,nt,nt,?,?,i,i
O=C1NN=C(c2ccc(Cl)cc2)CC1c1cccc(Br)c1 (configuration not stated),i,?,i,i,i,-51.3
O=C(Nc1ccc(Nc2ccccc2)cc1)c1ccco1,i,?,i,i,i,-100
COc1ccccc1NC(=S)N1CCNC(=O)C1CC(=O)Nc1cccc(C)c1 (configuration not stated),i,i,i,i,i,i
CC(=O)Nc1ccc2[nH]c(C)cc(=O)c2c1,i,i,i,i,i,i
O=C(NCCSCc1ccc(Cl)cc1)C1CCN(S(=O)(=O)Cc2ccccc2)CC1,nt,nt,i,i,i,nt
CCOC(=O)N1CCC(N2CCCC(C(=O)c3ccc4cc(OC)ccc4c3)C2)CC1 (configuration not stated),?,i,i,i,i,-161.7
CC(C)CC1C(=O)N(Cc2cn(CCC3OCCCO3)nn2)CCS(=O)(=O)N1Cc1ccc(-c2ccc(Cl)c(Cl)c2)cc1 (configuration not stated),nt,nt,31.6µM,?,i,?
CCN(CC)c1ccc2cc(-c3nc4ccccc4[nH]3)c(=O)oc2c1,5.17µM,4.11µM,nt,i,?,i
O=C(Nc1ncc(Cc2ccccc2)s1)C1CCN(C(=O)c2ccco2)CC1,nt,nt,nt,nt,i,nt
CCCC(=O)N/C(N)=N/c1nc(C)c2cc(C)ccc2n1,i,i,?,i,i,i
COc1ccc(CNC(=O)CCC(=O)N2CCSc3ccccc32)cc1,nt,nt,nt,nt,i,nt
Cc1ccc(NC(=O)CC2Nc3ccccc3NC2=O)cc1C (configuration not stated),nt,nt,nt,i,i,nt
Cc1cc(Oc2ccccc2)nc(-c2ccccc2)n1,i,i,i,i,?,i
CC1=C[C@@H]2[C@@H]([C@@H](O)C[C@@]3(C)[C@H]2C[C@@H](C)[C@]3(O)C(=O)CO)[C@@]2(C)Cc3cnn(-c4ccccc4)c3C=C12,nt,nt,nt,i,nt,nt
COc1cc(/C=C/C(=O)c2ccc(NS(=O)(=O)c3ccc(C)cc3)cc2)ccc1OC(F)F,?,23µM,?,?,i,-93
